Experiment [1] is described as follows: qHTS assay to identify small molecule antagonists of the androgen receptor (AR) signaling pathway using the MDA cell line in the presence of 0.5 nM R1881 - cell viability counter screen (AID 1259242). Also: nearly all actives have a fitted effect of over 45% in size. The procedure, abridged:
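Concentration-response screen of compounds for toxicity in MDA-kb2 reporter cells: 16 hr at 37C with 0.5 nM R1881, endpoint live-cell protease fluorescence measured in the reporter wells.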
A general note: Quantitative high-throughput screening tests each substance at several concentrations.

Experiment [2] is described as follows: qHTS assay to identify small molecule HDAC inhibitors (AID 1259364).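 Also: wild-type HCT-116 cells with endogenous class I/II HDAC activity; top concentration of the series differs between compounds; nearly all actives have a fitted effect of over 45% in size.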 The procedure, abridged: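 Screening used wild-type human colon HCT-116 cells incubated overnight, dosed with compounds for 2 hours, and assayed with a homogeneous luminogenic HDAC I/II reagent for 30 minutes at room temperature.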
Experiment [3] can be described thus: qHTS assay to identify small molecule HDAC inhibitors - cell viability counter screen (AID 1259365). Also: series mostly up to about 92 µM; nearly all actives have a fitted effect of over 50% in size. The procedure, abridged: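 Cytotoxicity was gauged in wild-type HCT-116 cells after a brief 2hr treatment with DMSO-dissolved compounds at 37C and 5% CO2, using CellTiter-Glo luminescence developed for 30min at room temperature.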
A short description of experiment [4]: qHTS assay to identify small molecule agonists of the sonic hedgehog signaling (Shh) pathway - cell viability counter screen (AID 1259366). Also: nearly all actives have a fitted effect of over 50% in size. Also: potency is read from the fitted curve at half-maximal effect. The procedure, abridged: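 Stable Gli1-Luc NIH/3T3 clone, 2,000 cells/well. Compound exposure 24hr at 37C. Read-out: CellTiter-Fluor fluorescence.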
Experiment [5] can be described thus: qHTS assay to identify small molecule antagonists of the sonic hedgehog signaling (Shh) pathway - cell viability counter screen (AID 1259367). Also: nearly all actives have a fitted effect of over 55% in size. Also: potency is read from the fitted curve at half-maximal effect. The procedure, abridged:
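Viability was read by CellTiter-Fluor fluorescence in the same wells, reagent added 23 hr into compound treatment and incubated 1 hr at 37C. The 3T3 Gli1-Luc reporter cells (2,000/well) received conditioned medium after compound and ran 24 hr.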

A short description of experiment [6]: qHTS assay to identify small molecule agonists of the sonic hedgehog signaling (Shh) pathway (AID 1259368; calls by dose curve;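 also: NIH/3T3-derived 3T3Gli1-Luc cells carrying a stable Gli1-driven firefly luciferase reporter; series mostly up to about 92 µM; nearly all actives have a fitted effect of over 15% in size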). The procedure, abridged: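 Hedgehog pathway agonism scored by increased firefly luciferase luminescence in 3T3Gli1-Luc cells treated 24 hr at 37 C; detection used a 30 min room-temperature reagent incubation.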
A short description of experiment [7]: qHTS assay to identify small molecule antagonists of the sonic hedgehog signaling (Shh) pathway (AID 1259369; calls by dose curve; also: nearly all actives have a fitted effect of over 45% in size). The procedure, abridged: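 NIH/3T3 stable Gli1-Luc clone, 2,000 cells/well, 4hr settle; cpd + conditioned medium 24hr; Luc reagent 30min RT; luminescence.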
The target of experiment [8] is Androgen receptor (Homo sapiens) (UniProt P10275). The experiment can be described thus: qHTS assay to identify small molecule antagonists of the androgen receptor (AR) signaling pathway using the MDA cell line in the presence of 0.5 nM R1881 (AID 1259243). Also: nearly all actives have a fitted effect of over 50% in size. The procedure, abridged:
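With R1881 held at 0.5 nM (final), compound effects on MMTV-luciferase expression in MDA-kb2 cells were scored by luminescence after a 16 hr, 37C incubation.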

Experiment [9] has as its target Estrogen receptor (Homo sapiens) (UniProt P03372). The experiment can be described thus: qHTS assay to identify small molecule antagonists of the estrogen receptor alpha (ER-alpha) signaling pathway using the BG1 cell line in the presence of 0.1 nM 17-beta-estradiol (AID 1259244). Also: nearly all actives have a fitted effect of over 50% in size. The procedure, abridged:
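Compounds were tested against 0.1 nM (final) 17beta-estradiol in VM7Luc4E2 cells, which express full-length ER-alpha and an ERE-luciferase reporter; luminescence was recorded following 22 h exposure.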

The nature of experiment [10]: qHTS assay to identify small molecule phospholipidosis (PLD) inducers (AID 1259344; active = well fitted curve in the direction sought with a large enough effect; an effect the other way counts as inactive or inconclusive). The procedure, abridged: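 Phospholipid accumulation was scored by imaging: fixed, Hoechst-counterstained HepG2 cells stained with LipidTOX Red after 24 h compound exposure at 37 C. Read-outs were pit count and pit intensity per well or per cell, with amiodarone and DMSO controls.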

Molecules are shown by their SMILES. Values without a mark were called inactive. Inconclusive results are not listed. The source made the active and inactive calls. Unless noted, calls follow the shape of the dose curve; as a rule, active = well fitted curve in the direction sought with a large enough effect in the repeat runs; inconclusive = weak or mixed curves; inactive = no such curve, though single readings can be large; an effect the other way counts as inactive or inconclusive.
% is scaled to controls: 0 for no effect and ±100 for the full control effect.

Chain of Estrogen receptor (Homo sapiens) (P03372 whole entry, looked up): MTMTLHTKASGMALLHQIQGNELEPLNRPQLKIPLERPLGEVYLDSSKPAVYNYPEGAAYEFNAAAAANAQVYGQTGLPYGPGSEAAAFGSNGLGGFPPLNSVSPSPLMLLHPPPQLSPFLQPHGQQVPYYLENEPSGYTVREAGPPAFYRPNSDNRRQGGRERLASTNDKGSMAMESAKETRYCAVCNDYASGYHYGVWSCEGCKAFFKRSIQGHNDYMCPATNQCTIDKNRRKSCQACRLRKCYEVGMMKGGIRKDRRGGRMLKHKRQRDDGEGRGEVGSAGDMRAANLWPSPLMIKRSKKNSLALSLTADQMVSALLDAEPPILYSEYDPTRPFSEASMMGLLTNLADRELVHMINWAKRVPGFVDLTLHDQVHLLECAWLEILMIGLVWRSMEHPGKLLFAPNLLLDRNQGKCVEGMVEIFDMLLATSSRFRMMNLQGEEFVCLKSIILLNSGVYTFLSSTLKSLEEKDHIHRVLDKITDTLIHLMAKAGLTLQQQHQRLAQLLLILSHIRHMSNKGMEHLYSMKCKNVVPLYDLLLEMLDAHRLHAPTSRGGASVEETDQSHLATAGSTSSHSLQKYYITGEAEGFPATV
Chain of Androgen receptor (Homo sapiens) (P10275 whole entry, looked up): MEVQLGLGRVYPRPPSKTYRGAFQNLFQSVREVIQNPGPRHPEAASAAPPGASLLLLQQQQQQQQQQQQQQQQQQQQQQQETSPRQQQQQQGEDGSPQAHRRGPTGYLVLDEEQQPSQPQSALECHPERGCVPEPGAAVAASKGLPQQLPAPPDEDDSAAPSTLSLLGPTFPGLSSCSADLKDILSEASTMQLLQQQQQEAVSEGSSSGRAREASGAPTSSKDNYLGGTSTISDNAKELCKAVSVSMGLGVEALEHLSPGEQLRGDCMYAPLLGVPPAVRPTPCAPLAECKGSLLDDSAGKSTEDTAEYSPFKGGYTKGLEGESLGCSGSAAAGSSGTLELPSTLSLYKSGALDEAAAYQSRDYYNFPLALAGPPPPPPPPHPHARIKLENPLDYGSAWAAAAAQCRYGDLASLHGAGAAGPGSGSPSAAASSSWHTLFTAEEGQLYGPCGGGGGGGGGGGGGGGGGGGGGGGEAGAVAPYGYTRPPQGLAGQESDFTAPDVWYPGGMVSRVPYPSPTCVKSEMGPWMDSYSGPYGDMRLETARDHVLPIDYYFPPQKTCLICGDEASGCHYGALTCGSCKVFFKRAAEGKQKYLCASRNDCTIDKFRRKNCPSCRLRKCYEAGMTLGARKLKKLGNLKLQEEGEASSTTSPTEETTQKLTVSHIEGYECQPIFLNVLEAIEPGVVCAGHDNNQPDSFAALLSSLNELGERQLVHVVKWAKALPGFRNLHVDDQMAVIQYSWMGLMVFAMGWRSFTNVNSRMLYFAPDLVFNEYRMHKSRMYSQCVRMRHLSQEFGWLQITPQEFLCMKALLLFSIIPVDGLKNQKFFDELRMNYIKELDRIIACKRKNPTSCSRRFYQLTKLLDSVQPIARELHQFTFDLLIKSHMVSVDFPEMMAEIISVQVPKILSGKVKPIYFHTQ

In the case of `N#Cc1ccc(C(=O)O)cc1`, the outcome in experiment [1], in experiment [3] and in experiment [6] was inactive. Moreover, the Potency entry in experiment [2], in experiment [4], in experiment [5] and in experiment [7] was “inactive” in each case.

Consider `CCC(C=O)CC`, for which the outcome in experiment [1], in experiment [3] and in experiment [6] was inactive. Further, the Potency entry in experiment [2], in [5] and in experiment [7] was “inactive” in each case.

As to `Nc1ccc(S(=O)(=O)Nc2ccc(Cl)nn2)cc1`, the Potency result in experiment [8], in experiment [9], in experiment [2], in experiment [4], in experiment [5] and in experiment [7] was “inactive” throughout. Also, the outcome in experiment [10] and in [3] was inactive.

Regarding `C[Si](C)(C)C`, the result in experiment [1] and in experiment [3] was inactive. For the same molecule, the Potency entry in experiment [2], in experiment [4], in experiment [5] and in experiment [7] was “inactive” in each case.

Turning to `NS(=O)(=O)c1cc2c(cc1Cl)CN(C1CCCCC1)C2=O`, the outcome in experiment [1], in [3] and in [6] was inactive. In addition, the Potency result in experiment [2], in [4], in experiment [5] and in experiment [7] was “inactive” throughout.

For `C[C@@H]1O[C@@H](O[C@@H]2[C@@H](O)[C@H](OCCc3ccc(O)c(O)c3)O[C@H](CO[C@@H]3O[C@H](CO)[C@@H](O)[C@H](O)[C@H]3O)[C@H]2OC(=O)/C=C/c2ccc(O)c(O)c2)[C@H](O)[C@H](O)[C@H]1O`, the result in [1] and in experiment [3] was inactive. In addition, the Potency result in [2] and in experiment [7] was “inactive” each time.

`CC/C=C\CC1=C(C)CCC1=O`: the outcome in experiment [1], in experiment [3] and in experiment [6] was inactive. The Potency entry in experiment [2], in experiment [4], in [5] and in [7] was “inactive” each time.

For the molecule `CCOCCOCCOCC`, the result in [1], in [3] and in experiment [6] was inactive. The Potency result in experiment [2], in [4], in experiment [5] and in experiment [7] was “inactive” in each case.

In the case of `CCC(C)(CCC(C)C)C(=O)O` (stereo not drawn), the result in experiment [1], in [3] and in experiment [6] was inactive. Further, the Potency result in [2], in [4], in [5] and in experiment [7] was “inactive” each time.

For the molecule `COc1ccc(Br)c(C)c1`, the result in experiment [1] and in [3] was inactive. Besides, the Potency entry in experiment [2], in experiment [4], in [5] and in experiment [7] was “inactive” throughout.

Consider `CC(=C(CCOC(=O)C(C)C)SSC(CCOC(=O)C(C)C)=C(C)N(C=O)Cc1cnc(C)nc1N)N(C=O)Cc1cnc(C)nc1N`, for which the Potency entry in experiment [9], in experiment [2], in experiment [4] and in experiment [5] was “inactive” throughout. Besides, the outcome in experiment [10], in experiment [3] and in experiment [6] was inactive.

For the molecule `OCCN(CCO)c1cccc(Cl)c1`, the result in [1], in experiment [3] and in [6] was inactive. The Potency entry in experiment [2], in experiment [4], in [5] and in experiment [7] was “inactive” each time.

Regarding `OCCCCC(O)CO` (stereo not drawn), the outcome in experiment [1], in [3] and in experiment [6] was inactive. Moreover, the Potency entry in [2], in experiment [4], in experiment [5] and in experiment [7] was “inactive” in each case.

Regarding `N[C@@H](CCC(=O)Nc1ccc([N+](=O)[O-])cc1)C(=O)O`, the Potency result in experiment [8], in [9], in experiment [2], in experiment [4], in experiment [5] and in [7] was “inactive” in each case. Also, the molecule was classed as inactive in [3] and in experiment [6].

With `COc1cc2c(cc1OC)C(=O)CC2`, the result in experiment [1], in experiment [3] and in [6] was inactive. Further, the Potency entry in experiment [2], in experiment [4], in experiment [5] and in experiment [7] was “inactive” in each case.

For `C[Si](C)=O`, the figures for the activity change, negative = inhibition in experiment [2] and in experiment [7] were 1.64% [at 8.39 µM] and 4.44% [at 8.39 µM], respectively. Moreover, in experiment [3], the activity change, negative = cytotoxicity was 2.53% [at 8.39 µM]. Also, the viability change, negative = cytotoxic in [4] was -1.38% [at 8.39 µM]; in [5], 0.12% [at 8.39 µM]. Moreover, in experiment [6], the activity change was 0.132% [at 8.39 µM].

As to `C=C1CC/C=C(\C)CC[C@@H]2[C@@H]1CC2(C)C`, the Potency result in experiment [9], in experiment [2], in experiment [4], in experiment [5] and in experiment [7] was “inactive” each time. In addition, the call in experiment [3] and in [6] was inactive.

In the case of `Cc1ccc(S(=O)(=O)O)c(C)c1`, the Potency result in [9], in [2], in experiment [4], in experiment [5] and in experiment [7] was “inactive” in each case. Moreover, the molecule was called inactive in [3] and in [6].

On to `Nc1ccc([N+](=O)[O-])c(N)c1`, for which the Potency result in experiment [9], in experiment [2] and in experiment [7] was “inactive” each time. Also, the outcome in experiment [3] and in experiment [6] was inactive. Moreover, the Potency in experiment [4] is 29.9 µM (active); in experiment [5] it was 33.5 µM (active).

On to `O=C(O)c1cc(Cl)cc([N+](=O)[O-])c1Cl`, for which the Potency entry in [9], in experiment [2], in experiment [4], in experiment [5] and in [7] was “inactive” throughout. For the same molecule, the result in [3] and in [6] was inactive.

For the molecule `COc1ccc2c(c1)C(=O)N(CCc1ccc(S(=O)(=O)NC(=O)NC3CCCCC3)cc1)C(=O)C2(C)C`, the Potency result in experiment [9], in experiment [2], in [4], in experiment [5] and in experiment [7] was “inactive” throughout. Besides, the call in experiment [10] and in experiment [3] was inactive.

For the molecule `O=C(c1ccc(O)cc1)c1ccc(O)c(O)c1O`, the call in experiment [3] and in [6] was inactive. The Potency in [4] was 30.8 µM (active).

As to `NCCS`, the outcome in [10], in experiment [3] and in experiment [6] was inactive. The Potency entry in experiment [2], in [4], in experiment [5] and in [7] was “inactive” throughout.

For `COCCOCCOCCOCCOCCO`, the Potency entry in [2], in experiment [4], in experiment [5] and in experiment [7] was “inactive” throughout. Moreover, the result in experiment [3] and in [6] was inactive.

For the molecule `CCCCCCCCC(=O)Cl`, the Potency result in [9], in experiment [2], in experiment [4], in [5] and in experiment [7] was “inactive” each time. For the same molecule, the result in experiment [3] and in experiment [6] was inactive.

Consider `COc1ccc2nc(SCc3ncc(C)c(OC)c3C)[nH]c2c1`, for which the Potency entry in [9], in experiment [2], in experiment [4], in experiment [5] and in experiment [7] was “inactive” throughout. In addition, the molecule was called inactive in experiment [3] and in [6].

In the case of `O=C(OCC(O)CO)c1ccccc1Nc1ccnc2c(C(F)(F)F)cccc12` (stereo not drawn), the Potency entry in experiment [9], in [2], in experiment [4] and in experiment [5] was “inactive” each time. For the same molecule, the outcome in experiment [3] and in experiment [6] was inactive.

For the origin of these results see PubChem BioAssay (Tox21).
